These results are taken from PubChem BioAssay (EPA / NIEHS).

Activity calls are given as the source filed them. Rule for the calls: active = hit-call score of the fitted dose curve at least 0.9, where 1 is the maximum; inactive = score below 0.9.

E-selectin (Homo sapiens), sequence (P16581 whole entry, looked up): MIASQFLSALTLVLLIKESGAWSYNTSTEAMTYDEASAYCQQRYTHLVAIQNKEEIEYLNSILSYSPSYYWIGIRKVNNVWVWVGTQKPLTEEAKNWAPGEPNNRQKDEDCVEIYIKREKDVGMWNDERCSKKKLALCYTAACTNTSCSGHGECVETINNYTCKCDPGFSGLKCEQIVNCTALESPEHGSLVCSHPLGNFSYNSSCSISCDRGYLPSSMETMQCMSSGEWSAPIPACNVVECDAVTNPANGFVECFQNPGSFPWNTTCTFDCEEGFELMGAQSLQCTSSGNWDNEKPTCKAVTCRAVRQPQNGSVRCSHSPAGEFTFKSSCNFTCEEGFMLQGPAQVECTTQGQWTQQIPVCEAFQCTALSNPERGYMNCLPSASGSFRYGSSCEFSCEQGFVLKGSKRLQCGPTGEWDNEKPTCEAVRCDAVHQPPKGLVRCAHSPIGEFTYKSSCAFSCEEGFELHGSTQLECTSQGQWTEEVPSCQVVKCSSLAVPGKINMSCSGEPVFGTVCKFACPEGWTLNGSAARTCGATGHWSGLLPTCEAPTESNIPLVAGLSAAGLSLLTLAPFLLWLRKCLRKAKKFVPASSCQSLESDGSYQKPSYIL

Read-out in one assay: E-selectin (Homo sapiens) (UniProt P16581)
The assay is described as follows: BSK_SAg_Eselectin: BioMAP Diversity Plus: SAg Assay for Eselectin Biomarker Activity (AID 2283091). The note with it: primary human HUVEC with PBMC; actives raise or lower the signal. The method, boiled down: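 E-selectin ELISA readout at 24 h post-dosing in human umbilical vein endothelial cell/PBMC co-culture; gain or loss of signal fitted relative to DMSO baseline.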
Turning to `CC1COc2ccccc2N1C(=O)C(Cl)Cl` (stereo unspecified), the AC50 is 13.3 µM (active).

With `O=P(c1ccccc1)(c1ccccc1)c1ccccc1`, the outcome was inactive.

As for `OC[C@H]1O[C@H](O[C@]2(CCl)O[C@H](CCl)[C@@H](O)[C@@H]2O)[C@H](O)[C@@H](O)[C@H]1Cl`, the outcome was inactive.

Take `Nc1cc([N+](=O)[O-])ccc1O`: the result was inactive.

For the compound `c1ccc2sc(SN(C3CCCCC3)C3CCCCC3)nc2c1`, the outcome was inactive.

As to `COc1cc(C=O)ccc1OC(=O)C(C)C`, the outcome was inactive.

As to `CC(C)c1ccc(C(C)C)cc1`, the outcome was inactive.

Read-out in a further assay: Monokine induced gamma interferon (MIG), CXCL9 (gene 4283)
Kind of assay: BSK_SAg_MIG: BioMAP Diversity Plus: SAg Assay for Monokine induced gamma interferon (MIG) Biomarker Activity (AID 2283092). The note with it: primary human HUVEC with PBMC; actives raise or lower the signal. The method, boiled down:
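Values reflect bidirectional fitting of ELISA-measured MIG against DMSO vehicle, taken 24 h after dosing of a co-culture of human umbilical vein endothelial cells and peripheral blood mononuclear cells.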
In the case of `O=C(O)c1cn(C2CC2)c2cc(N3CCNCC3)c(F)cc2c1=O`, the result was inactive.

For the compound `C=C(C)C(=O)O[C@H]1C[C@@H]2CC[C@@]1(C)C2(C)C`, the AC50 was 36.3 µM (active).

Consider `CCCCCCCCCCCCCCCCCC(=O)OCC(CC)CCCC` (stereo unspecified), for which the result was inactive.

For `CC(C)(COC(=O)c1ccccc1)COC(=O)c1ccccc1`, the outcome was inactive.

With `O=C(O)C[C@H](O)C[C@H](O)/C=C/c1c(C2CC2)nc2ccccc2c1-c1ccc(F)cc1`, the outcome was inactive.

In the case of `CCc1c(C)cc(N)c(CC)c1N`, the result was inactive.

`CC(=O)OCCC(C)CC(C)(C)C` (stereo unspecified): the result was inactive.

As for `O=C(O)c1cn(-c2ccc(F)cc2)c2cc(N3CCNCC3)c(F)cc2c1=O`, the outcome was inactive.

Turning to `CCn1c2ccccc2c2cc(N)ccc21`, the result was inactive.

For `O=C1OC2(c3cc(Br)c(O)c(Br)c3Oc3c2cc(Br)c(O)c3Br)c2c(Cl)c(Cl)c(Cl)c(Cl)c21`, the concentration at half-maximal activity (AC50) was 23.1 µM (active).

Regarding `OC1OC[C@@H](O)[C@H](O)[C@H]1O` (stereo partly specified), the result was inactive.

Take `BrC1CCC(Br)C(Br)CCC(Br)C(Br)CCC1Br` (stereo unspecified): the outcome was inactive.

Regarding `Nc1cc([N+](=O)[O-])ccc1Cl`, the result was inactive.

As for `CC(=O)O[C@]1(C(C)=O)CC[C@H]2[C@@H]3C[C@H](C)C4=CC(=O)CC[C@]4(C)[C@H]3CC[C@@]21C`, the outcome was inactive.

`CCCCC(CC)COC(=O)/C=C\C(=O)OCC(CC)CCCC` (stereo unspecified): the result was inactive.

For the compound `CCCCCCCCCC=O`, the outcome was inactive.

In the case of `CC1COc2ccccc2N1C(=O)C(Cl)Cl` (stereo unspecified), the result was inactive.

With `O=P(c1ccccc1)(c1ccccc1)c1ccccc1`, the result was inactive.

Consider `OC[C@H]1O[C@H](O[C@]2(CCl)O[C@H](CCl)[C@@H](O)[C@@H]2O)[C@H](O)[C@@H](O)[C@H]1Cl`, for which the result was inactive.

For the compound `Nc1cc([N+](=O)[O-])ccc1O`, the result was inactive.

With `c1ccc2sc(SN(C3CCCCC3)C3CCCCC3)nc2c1`, the result was inactive.

On to `COc1cc(C=O)ccc1OC(=O)C(C)C`, for which the outcome was inactive.

Take `CC(C)c1ccc(C(C)C)cc1`: the outcome was inactive.

Read-out in a further assay: not listed separately
Kind of assay: BSK_SAg_PBMCCytotoxicity: PBMC Cytotoxicity Assessment in the BioMAP Diversity Plus: SAg Assay (AID 2283093).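 For AC50: PBMC superantigen activated with SEB plus TSST-1 one hour after compound addition.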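 Note: fitted both ways against DMSO so a hit may be loss or gain of signal.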 To be noted: primary human HUVEC with PBMC. In short, it runs like this: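 PBMC viability by Alamar Blue reduction, fluorescence read at 546/580 nm after 6 h dye exposure. Cells were dosed 1 h before SEB plus TSST-1 activation (20 ng/mL final each), then held 90 h; endothelial/PBMC human co-culture.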
As for `O=C(O)c1cn(C2CC2)c2cc(N3CCNCC3)c(F)cc2c1=O`, the outcome was inactive.

As for `C=C(C)C(=O)O[C@H]1C[C@@H]2CC[C@@]1(C)C2(C)C`, the AC50 is 33.1 µM (active).

Take `CCCCCCCCCCCCCCCCCC(=O)OCC(CC)CCCC` (stereo unspecified): the result was inactive.

For the compound `CC(C)(COC(=O)c1ccccc1)COC(=O)c1ccccc1`, the result was inactive.

`O=C(O)C[C@H](O)C[C@H](O)/C=C/c1c(C2CC2)nc2ccccc2c1-c1ccc(F)cc1`: the outcome was inactive.

With `CCc1c(C)cc(N)c(CC)c1N`, the result was inactive.

Consider `CC(=O)OCCC(C)CC(C)(C)C` (stereo unspecified), for which the outcome was inactive.

Take `O=C(O)c1cn(-c2ccc(F)cc2)c2cc(N3CCNCC3)c(F)cc2c1=O`: the result was inactive.

On to `CCn1c2ccccc2c2cc(N)ccc21`, for which the outcome was inactive.

Consider `O=C1OC2(c3cc(Br)c(O)c(Br)c3Oc3c2cc(Br)c(O)c3Br)c2c(Cl)c(Cl)c(Cl)c(Cl)c21`, for which the AC50 is 23.5 µM (active).

Take `OC1OC[C@@H](O)[C@H](O)[C@H]1O` (stereo partly specified): the result was inactive.

In the case of `BrC1CCC(Br)C(Br)CCC(Br)C(Br)CCC1Br` (stereo unspecified), the AC50 was 2.03 µM (active).

Take `Nc1cc([N+](=O)[O-])ccc1Cl`: the outcome was inactive.

As for `CC(=O)O[C@]1(C(C)=O)CC[C@H]2[C@@H]3C[C@H](C)C4=CC(=O)CC[C@]4(C)[C@H]3CC[C@@]21C`, the result was inactive.

`CCCCC(CC)COC(=O)/C=C\C(=O)OCC(CC)CCCC` (stereo unspecified): the result was inactive.

As to `CCCCCCCCCC=O`, the result was inactive.

As to `CC1COc2ccccc2N1C(=O)C(Cl)Cl` (stereo unspecified), the outcome was inactive.

Turning to `O=P(c1ccccc1)(c1ccccc1)c1ccccc1`, the result was inactive.

As for `OC[C@H]1O[C@H](O[C@]2(CCl)O[C@H](CCl)[C@@H](O)[C@@H]2O)[C@H](O)[C@@H](O)[C@H]1Cl`, the outcome was inactive.

With `Nc1cc([N+](=O)[O-])ccc1O`, the outcome was inactive.

In the case of `c1ccc2sc(SN(C3CCCCC3)C3CCCCC3)nc2c1`, the AC50 was 5.28 µM (active).

In the case of `COc1cc(C=O)ccc1OC(=O)C(C)C`, the outcome was inactive.

On to `CC(C)c1ccc(C(C)C)cc1`, for which the outcome was inactive.

Read-out in a further assay: Interleukin-8 (IL8), CXCL8 (gene 3576)
Kind of assay: BSK_SAg_IL8: BioMAP Diversity Plus: SAg Assay for Interleukin-8 (IL8) Biomarker Activity (AID 2283094). The note with it: primary human HUVEC with PBMC; actives raise or lower the signal. In short, it runs like this: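 Chemicals were dosed onto a human endothelial–PBMC co-culture, and IL-8 was quantified by ELISA after 24 h. Both increases and decreases were fitted relative to DMSO.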
In the case of `O=C(O)c1cn(C2CC2)c2cc(N3CCNCC3)c(F)cc2c1=O`, the outcome was inactive.

On to `C=C(C)C(=O)O[C@H]1C[C@@H]2CC[C@@]1(C)C2(C)C`, for which the AC50 was 35.3 µM (active).

For `CCCCCCCCCCCCCCCCCC(=O)OCC(CC)CCCC` (stereo unspecified), the outcome was inactive.

In the case of `CC(C)(COC(=O)c1ccccc1)COC(=O)c1ccccc1`, the result was inactive.

Turning to `O=C(O)C[C@H](O)C[C@H](O)/C=C/c1c(C2CC2)nc2ccccc2c1-c1ccc(F)cc1`, the AC50 is 0.0041 µM (active).

With `CCc1c(C)cc(N)c(CC)c1N`, the result was inactive.

On to `CC(=O)OCCC(C)CC(C)(C)C` (stereo unspecified), for which the outcome was inactive.

With `O=C(O)c1cn(-c2ccc(F)cc2)c2cc(N3CCNCC3)c(F)cc2c1=O`, the outcome was inactive.

As for `CCn1c2ccccc2c2cc(N)ccc21`, the AC50 was 0.0208 µM (active).

Consider `O=C1OC2(c3cc(Br)c(O)c(Br)c3Oc3c2cc(Br)c(O)c3Br)c2c(Cl)c(Cl)c(Cl)c(Cl)c21`, for which the outcome was inactive.

Consider `OC1OC[C@@H](O)[C@H](O)[C@H]1O` (stereo partly specified), for which the result was inactive.

Consider `BrC1CCC(Br)C(Br)CCC(Br)C(Br)CCC1Br` (stereo unspecified), for which the outcome was inactive.

Turning to `Nc1cc([N+](=O)[O-])ccc1Cl`, the result was inactive.

With `CC(=O)O[C@]1(C(C)=O)CC[C@H]2[C@@H]3C[C@H](C)C4=CC(=O)CC[C@]4(C)[C@H]3CC[C@@]21C`, the result was inactive.

In the case of `CCCCC(CC)COC(=O)/C=C\C(=O)OCC(CC)CCCC` (stereo unspecified), the result was inactive.

For `CCCCCCCCCC=O`, the result was inactive.

Consider `CC1COc2ccccc2N1C(=O)C(Cl)Cl` (stereo unspecified), for which the outcome was inactive.

With `O=P(c1ccccc1)(c1ccccc1)c1ccccc1`, the outcome was inactive.

As to `OC[C@H]1O[C@H](O[C@]2(CCl)O[C@H](CCl)[C@@H](O)[C@@H]2O)[C@H](O)[C@@H](O)[C@H]1Cl`, the outcome was inactive.

As to `Nc1cc([N+](=O)[O-])ccc1O`, the result was inactive.

As for `c1ccc2sc(SN(C3CCCCC3)C3CCCCC3)nc2c1`, the half-maximal activity concentration (AC50) is 3.23 µM (active).

With `COc1cc(C=O)ccc1OC(=O)C(C)C`, the outcome was inactive.

Regarding `CC(C)c1ccc(C(C)C)cc1`, the outcome was inactive.
